According to the supplement of paper PMC12669032:

Columns and labels:
Assay in all cases: growth AUC relative to DMSO control (median of replicates) (fraction); higher = more growth (less inhibition), active = hit call of the paper
Conditions in all cases: 20 µM; 24 h;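 active = AUC reduced over 20% with Padj below 0.05 in at least 2 of 3 replicates; inactive = otherwise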
[1] = system: Akkermansia muciniphila
In short: (§1)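 Area under the growth curve was normalised to the plate median of solvent-only wells, or to row and column medians on the industrial chemical plate. Growth curves came from anaerobic gut bacterial monocultures in mGAM at 37 °C, seeded at OD600 0.05 with 20 µM compound (1% DMSO), and read at OD600 hourly for 24 h with the minimum OD set to 0. The value is the median of three biological replicates grown on separate days.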

[2] = system: Bacteroides caccae
In short: as §1

[3] = system: Bacteroides clarus
In short: as §1

[4] = system: Bacteroides dorei
In short: as §1

[5] = system: Bacteroides stercoris
In short: as §1

[6] = system: Bacteroides thetaiotaomicron
In short: as §1

[7] = system: Bacteroides uniformis
In short: as §1

[8] = system: Bifidobacterium longum subsp. longum
In short: as §1

[9] = system: Clostridium difficile
In short: as §1

[10] = system: Collinsella aerofaciens
In short: as §1

Measured: growth AUC

O=C1NC(=O)c2ccccc21
inactive: [1] 1.09 | [2] 0.873 | [3] 1.02 | [4] 1 | [5] 1.31 | [6] 1 | [7] 1.01 | [8] 1.04 | [9] 1.01 | [10] 0.982

O=S(=O)(Oc1ccc(Cl)cc1Cl)c1ccccc1
inactive: [1] 0.953 | [2] 0.956 | [3] 1 | [4] 0.939 | [5] 0.967 | [6] 1.01 | [7] 0.996 | [8] 1.1 | [9] 1.01 | [10] 0.98

O=C(Nc1ccc(O)cc1-c1ccc(Cl)cc1)c1cccnc1Cl
inactive: [1] 0.889 | [2] 1.02 | [3] 0.976 | [4] 1.03 | [5] 0.964 | [6] 1.01 | [7] 1 | [8] 1.01 | [9] 1.03 | [10] 1.02

N#Cc1ccc(CC(=NNC(=O)Nc2ccc(OC(F)(F)F)cc2)c2cccc(C(F)(F)F)c2)cc1 (mixture of isomers)
inactive: [1] 1 | [2] 1.03 | [3] 1.02 | [4] 1.03 | [5] 0.988 | [6] 1.02 | [7] 1.02 | [8] 0.999 | [9] 1.01 | [10] 1.03

CCC(C)Nc1nc(N)nc(Cl)n1 (stereo not given)
inactive: [1] 1.09 | [2] 0.906 | [3] 0.995 | [4] 1.02 | [5] 1.16 | [6] 1.01 | [7] 0.949 | [8] 1.03 | [9] 0.974 | [10] 1.01

ClC(COCC(Cl)C(Cl)(Cl)Cl)C(Cl)(Cl)Cl (stereo not given)
inactive: [1] 0.875 | [2] 0.969 | [3] 0.942 | [4] 1.01 | [5] 0.952 | [6] 0.91 | [7] 0.918 | [8] 0.967 | [9] 1.02 | [10] 1.05

COC(=O)Cc1cccc2ccccc12
inactive: [1] 1.01 | [2] 1.01 | [3] 0.989 | [4] 0.965 | [5] 1.07 | [6] 0.995 | [7] 1 | [8] 1.02 | [9] 1.01 | [10] 0.96

CC1COc2ccccc2N1C(=O)C(Cl)Cl (stereo not given)
inactive: [1] 0.721 | [2] 0.953 | [3] 0.958 | [4] 0.876 | [5] 0.945 | [6] 0.903 | [7] 0.985 | [8] 1.03 | [9] 0.875 | [10] 0.89

CC(C)c1cc(Oc2ccccc2)cc(C(C)C)c1NC(=S)NC(C)(C)C
inactive: [1] 0.863 | [2] 0.984 | [3] 0.96 | [4] 0.983 | [5] 0.98 | [6] 0.97 | [7] 0.998 | [8] 0.929 | [9] 0.957 | [10] 1.03

COc1nc(NC(=O)NS(=O)(=O)c2ccccc2C(F)(F)F)nc(C(F)(F)F)n1
inactive: [1] 1.06 | [2] 1.03 | [3] 0.979 | [4] 0.971 | [5] 1 | [6] 0.974 | [7] 1 | [8] 1.01 | [9] 0.987 | [10] 1.01

Cc1nn(C)c(Oc2ccccc2)c1/C=N/OCc1ccc(C(=O)OC(C)(C)C)cc1
inactive: [1] 1.04 | [2] 1.01 | [3] 1.03 | [4] 0.974 | [5] 0.961 | [6] 0.982 | [7] 0.969 | [8] 0.944 | [9] 1.02 | [10] 0.963

COc1cc(OC)nc(Sc2cccc3c2C(=O)OC3C)n1 (stereo not given)
inactive: [1] 0.871 | [2] 1.01 | [3] 0.989 | [4] 1.04 | [5] 1.06 | [6] 0.974 | [7] 0.97 | [8] 0.974 | [9] 0.998 | [10] 1.03

COC1CCC2(CC1)NC(=O)C(c1cc(C)ccc1C)=C2OC1OC(CO)C(O)C(O)C1O (stereo not given)
inactive: [1] 1.1 | [2] 0.946 | [3] 1.02 | [4] 0.993 | [5] 1.21 | [6] 0.984 | [7] 1.02 | [8] 1 | [9] 1.02 | [10] 1.01

CCc1cccc(CC)c1N(COC)C(=O)CS(=O)(=O)[O-].[Na+]
inactive: [1] 1.02 | [2] 0.953 | [3] 1.01 | [4] 0.989 | [5] 1.07 | [6] 0.876 | [7] 0.996 | [8] 1.04 | [9] 1.07 | [10] 0.966

CS(=O)(=O)c1ccc(C(=O)C2C(=O)C(O)CC(O)C2=O)c(Cl)c1COCC(F)(F)F (stereo not given)
inactive: [1] 0.99 | [2] 0.986 | [3] 0.96 | [4] 0.972 | [5] 0.982 | [6] 0.965 | [7] 0.975 | [8] 0.978 | [9] 0.99 | [10] 1

CCOC(=O)C1=NN(c2ccc(Cl)cc2Cl)C(C)(C(=O)OCC)C1 (stereo not given)
inactive: [1] 0.965 | [2] 0.979 | [3] 0.932 | [4] 1.02 | [5] 0.933 | [6] 0.92 | [7] 0.95 | [8] 0.931 | [9] 1.03 | [10] 1.01

CNC(=O)Sc1ccc(OS(C)(=O)=O)cc1
inactive: [1] 0.955 | [2] 1.02 | [3] 0.858 | [4] 0.925 | [5] 0.77 | [6] 0.848 | [7] 0.953 | [8] 0.847 | [9] 0.96 | [10] 1.01

CCOC(=O)C(C)Oc1ccc(Oc2nc3ccc(Cl)cc3o2)cc1 (racemic)
inactive: [1] 1.1 | [2] 0.973 | [3] 0.96 | [4] 0.94 | [5] 0.898 | [6] 0.971 | [7] 0.981 | [8] 0.989 | [9] 1.01 | [10] 0.947

CS(=O)(=O)c1ccc(C(=O)O)c(N)c1
inactive: [1] 1.13 | [2] 0.993 | [3] 1.01 | [4] 1.02 | [5] 1.03 | [6] 0.994 | [7] 1.03 | [8] 1 | [9] 1.03 | [10] 1.03

Cc1cc(CC(C)CC(C)(C)C)n(O)c(=O)c1.NCCO (stereo not given)
inactive: [1] 1.22 | [2] 0.993 | [3] 0.982 | [4] 0.99 | [5] 0.932 | [6] 0.999 | [7] 1 | [8] 0.991 | [9] 0.977 | [10] 0.933

CC(C)NS(=O)(=O)NC(=O)c1cc(-n2c(=O)cc(C(F)(F)F)[nH]c2=O)c(F)cc1Cl
inactive: [1] 1.11 | [2] 1.04 | [3] 1.01 | [4] 1.01 | [5] 0.984 | [6] 0.991 | [7] 1.02 | [8] 0.993 | [9] 1.02 | [10] 0.994

N#Cc1c(N)nc(NC2CC2)nc1N
inactive: [1] 0.971 | [2] 1.03 | [3] 0.972 | [4] 1.02 | [5] 0.984 | [6] 1.01 | [7] 0.987 | [8] 0.899 | [9] 1.06 | [10] 1.05

CCCCC(CC)COC(=O)COc1ccc(Cl)cc1C (stereo not given)
inactive: [1] 1.15 | [2] 0.995 | [3] 0.997 | [4] 0.977 | [5] 0.983 | [6] 0.987 | [7] 0.943 | [8] 0.986 | [9] 0.979 | [10] 0.907

c1ccc2c(c1)ccc1ccccc12
inactive: [1] 1.02 | [2] 0.983 | [3] 1.01 | [4] 0.996 | [5] 0.999 | [6] 1.01 | [7] 1 | [8] 1.01 | [9] 1 | [10] 1.02

O=C(O)COc1cc(N2C(=O)C3=C(CCCC3)C2=O)c(F)cc1Cl
inactive: [1] 0.82 | [2] 0.999 | [3] 0.98 | [4] 0.968 | [5] 1.08 | [6] 0.975 | [7] 1.05 | [8] 1.04 | [9] 1.02 | [10] 0.967
